Source: publication PMC4552634, “A New Set of Chemical Starting Points with Plasmodium falciparum Transmission-Blocking Potential for Antimalarial Drug Discovery” (PLoS ONE, 2015)
In all, about 13,000 compounds went through this assay and about 3,200 (25%) showed an effect of 50% or more. Some of the results follow.

system: P. falciparum stage V gametocytes; design: BacTiter-Glo ATP luminescence viability of purified stage V gametocytes in 384-well plates, per cent inhibition versus DMSO; settings: 48 h, 5 µM; inhibitor

| SMILES | % Inhibition [%] |
| --- | --- |
| CCOC(=O)c1ccc(CC(C)NCC(O)c2cccc(C(F)(F)F)c2)cc1 (centres unmarked) [TCMDC-131491] | 8.983 |
| Fc1cccc(Cn2ncc3cc(Nc4ncnc5sc(C#Cc6ncc[nH]6)cc45)ccc32)c1 [TCMDC-135428] | -11.76 |
| NC(=O)c1sc(-n2cnc3ccc(OCC4CCNCC4)cc32)cc1OCc1ccccc1C(F)(F)F [TCMDC-135173] | 107 |
| O=C(NCCCCN1CCC(c2c[nH]c3ccccc23)CC1)c1ccc(-c2ccc(C(F)(F)F)cc2)cc1 [TCMDC-138631] | 87.17 |
| COc1ccc(CCN2CCC(Nc3nc4ccccc4n3CCc3ccc(OC)cc3)CC2)cc1 [TCMDC-123918] | 9.396 |
| N#Cc1cccc(Nc2cc(C(F)(F)F)nc(Nc3ccccc3)n2)c1 [TCMDC-133458] | 7.387 |
| CNC(=O)c1cnc(Nc2ccc3[nH]c(=O)[nH]c3c2)nc1Nc1cccc(OC(C)C)c1 [TCMDC-141390] | -16.36 |
| CC1(C)N=C(N)N=C(N)N1OCCCOc1cc(Cl)cc(Cl)c1 [TCMDC-131790] | 16.66 |
| O=C(Cc1ccccn1)Nc1cccc(-c2cccc(-c3nc4ccc(C(F)(F)F)cc4[nH]3)c2)c1 [TCMDC-132177] | -14.6 |
| Cc1cccc(-c2nc(Nc3ccncc3)c3cc(N(C)C)ccc3n2)n1 [TCMDC-135308] | 101.1 |
| COc1ccc(CCNc2nc(N)c3cc(OC)c(OC)cc3n2)cc1.Cl [TCMDC-131888] | 1.23 |
| O=C(NC1CCN(Cc2ccccc2)CC1)c1ccc(-c2nc3cc(Cl)c(Cl)cc3[nH]2)c(F)c1 [TCMDC-140083] | 2.132 |
| OC1(c2ccc(Cl)c(C(F)(F)F)c2)CCN(CCOC2c3ccccc3CSc3ccc(Cl)cc32)CC1 (centres unmarked) [TCMDC-124001] | 11.98 |
| O=C(O)C(F)(F)F.O=C(O)CCc1ccc(-c2c[nH]c3ncc(-c4ccc5ncccc5c4)cc23)cc1 [TCMDC-136336] | 14.57 |
| COc1ccc(C2C(C(=O)OC3CCCCC3)=C(C)NC3=C2C(=O)CCC3)cc1Br (centres unmarked) [TCMDC-125070] | -15.5 |
| O=C(Nc1cccc(Cl)c1)c1cnc(N2CCN(c3ccncc3)CC2)c(Cl)c1 [TCMDC-134600] | 12.94 |
| Cc1noc(C)c1-c1cccc(CNCc2cccc(-c3cccc(-c4nc5ccccc5[nH]4)c3)c2)c1.O=C(O)C(F)(F)F [TCMDC-133065] | 2.097 |
| O=[N+]([O-])c1cccc(S(=O)(=O)N2CCN(CC(O)COc3ccc(-c4ccccc4)cc3)CC2)c1 (stereo not drawn) [TCMDC-125015] | -58.05 |
| CN(c1ccc(C(=O)N[C@@H](CCC(=O)O)C(=O)O)cc1)S(=O)(=O)c1ccc2nc(N)[nH]c(=O)c2c1 [TCMDC-137344] | 2.989 |
| O=C(/C=C/c1ccc(C(F)(F)F)cc1)NCCCCCN1CCCN(C(=O)Nc2ccc(Cl)cc2)CC1 [TCMDC-136106] | -46.09 |
| CCn1c(-c2nonc2N)nc2c(-c3cccc(Cl)c3)ncc(OCCCNCc3cnc(C)nc3N)c21 [TCMDC-135956] | 99.17 |
| CCN(CC)CCNc1ccnc2[nH]c3ccc(Cl)cc3c12 [TCMDC-131832] | 4.266 |

| SMILES | % Inhibition [%] |
| --- | --- |
| CC(=O)NCCNc1nccc(N2CCc3ncnc(Nc4ccc(OCc5ccccn5)c(Cl)c4)c3C2)n1 [TCMDC-135447] | 3.253 |
| Cc1ccc(Nc2nc(N)c3ccccc3n2)cc1.Cl [TCMDC-123638] | 30.09 |
| CC(=NNC(=S)NCc1ccco1)c1ccccn1 [TCMDC-137906] | 99.6 |
| O=C(Nc1ccc(F)cc1)c1cnc(N2CCN(c3ccncc3)CC2)c(Cl)c1 [TCMDC-134599] | 47.6 |
| Cc1nc2nc(N)nc(N)c2c(C)c1Cc1ccc(N)cc1 [TCMDC-137633] | -5.029 |
| COc1cc(-n2cnc3cc(-c4ccc([N+](=O)[O-])cc4)sc3c2=O)ccc1OCCN1CCCC1 [TCMDC-138916] | 104.9 |
| CC(=O)Nc1ccccc1OCc1cc2cc(C(=O)N3CCC(N4C(=O)OCc5ccccc54)CC3)ccc2o1 [TCMDC-138453] | 6.686 |
| C=CC[C@H](C[C@H](O)[C@H](Cc1ccccc1)NC(=O)c1ccc(-c2cccnn2)cc1)C(=O)NC1CCCCC1 [TCMDC-141421] | -14.32 |
| c1ccc(-c2cc(NCCCn3ccnc3)nc(-c3cccnc3)n2)cc1 [TCMDC-125422] | 8.996 |
| Cn1nc(-c2cccc(CNC3CCc4ccccc43)c2)c2cnc(NC3CCCC3)nc21 (centres unmarked) [TCMDC-135030] | -10.51 |
| O=C(Nc1ccc(-c2cccc(-c3nc4ccccc4[nH]3)c2)cc1)Nc1ccc(Cl)c(Cl)c1 [TCMDC-133284] | -10.68 |
| Fc1cccc(C=NNc2ccnc3cc(Cl)ccc23)c1 [TCMDC-123966] | -20.4 |
| COc1cc(NCCCCCNc2cc(Cl)nc3ccccc23)nc2ccccc12 [TCMDC-139303] | -22.5 |
| COc1ccc(OCC(O)CN(Cc2ccccc2OC)C(=O)Nc2ccc(Br)cc2)cc1 (centres unmarked) [TCMDC-141494] | 25.96 |
| COc1cccc2sc(N3CCN(C(=O)c4ccc([N+](=O)[O-])o4)CC3)nc12 [TCMDC-125150] | 57.22 |
| Cc1ccc(NC(=O)NC2CCN(c3ccnc4cc(Cl)ccc34)C2)cc1 (centres unmarked) [TCMDC-133651] | 27.92 |
| COC(=O)c1cc(C(O)CNC(C)CCc2cccc(F)c2)ccc1O (centres unmarked) [TCMDC-131242] | 17.15 |
| CCc1cn2c3c(cc(C(=O)N[C@@H](Cc4ccccc4)[C@H](O)CNC4CCCCC4)cc13)N(C)S(=O)(=O)C2 [TCMDC-135389] | 12.74 |
| Cc1cnc(N)c(/C=C/c2cncc(C(=O)NCCc3ccc(Cl)cc3Cl)c2)c1 [TCMDC-134509] | -9.663 |
| Cc1nc(N)nc(N)c1Oc1cccc(Cl)c1 [TCMDC-137376] | -5.588 |
| Cc1c(Cc2ccccc2Cl)cnc2nc(N)nc(N)c12 [TCMDC-137245] | 7.074 |
| CCCN1CCN(CCCNC(=O)c2cc3c(-c4ccc(Cl)cc4)nn(C)c3s2)CC1 [TCMDC-124731] | 12.34 |

| SMILES | % Inhibition [%] |
| --- | --- |
| COc1ccc2ncc(F)c([C@H](O)CN3CCC(NCc4ccc5c(c4)NC(=O)CS5)CC3)c2c1 [TCMDC-135827] | 14.82 |
| COc1cc(NC(=O)c2sc(-c3ccc(Cl)cc3)cc2NC(=O)c2cccc(N(C)C)c2)ccc1OCCN1CCCC1 [TCMDC-135403] | 72.06 |
| O=C(/C=C/c1ccc([N+](=O)[O-])cc1)N1CCC(NS(=O)(=O)c2ccc(F)cc2)CC1 [TCMDC-139441] | 26.45 |
| O=C(CNC1CCCCC1)Nc1cccc(C(=O)Nc2cccc(C(F)(F)F)c2)c1 [TCMDC-123711] | 29.34 |
| FC(F)(F)c1ccc2nc(-c3ccc(-c4ccc(CNCCN5CCNCC5)cc4)cc3)[nH]c2c1 [TCMDC-132865] | 81.47 |
| O=C(Nc1ccc2c(c1)CCN2C1CCN(Cc2cccc(C(F)(F)F)c2)C1)c1ccco1 (centres unmarked) [TCMDC-135065] | -42.49 |
| CC(C)(C)c1cc(N=NC(=O)c2ccncc2)cc(C(C)(C)C)c1O [TCMDC-123490] | -20.54 |
| COc1c(C2CCN(CCN3CCC(NC(=O)c4ccc(-c5ccc(C(F)(F)F)cc5)cc4)CC3)CC2)ccc2c1CCCC2 [TCMDC-138857] | 16.95 |
| Cc1cc(C)c2[nH]cc(C(=O)O)c(=O)c2c1 [TCMDC-123953] | 3.462 |
| CC(CNC1CCN(CCn2c(=O)ccc3ccc(F)cc32)CC1)c1ccccc1 (centres unmarked) [TCMDC-135136] | 3.185 |
| O=C(Nc1cccc(CN2CCCN(Cc3ccc(F)cc3)CC2)c1)c1cc2ccccc2s1 [TCMDC-141876] | 71.77 |
| COc1ccc(Oc2ccccc2CNCC2CCN(CC3CCCCC3)CC2)cc1 [TCMDC-141413] | 81.97 |
| O=C(CCC(=O)c1ccc2c3c(cccc13)CC2)NC1CCC(CN2CCC(c3c[nH]c4ccccc34)CC2)CC1 (centres unmarked) [TCMDC-139897] | 7.494 |
| Cc1cc2c(NC(=O)NC3CCN(CCc4cccc(Cl)c4)CC3)cccc2cn1 [TCMDC-141801] | 1.957 |
| O=C(NCCSCc1c(F)cccc1Cl)c1cnc2c(c1)nc(-c1cnc(-c3ccccc3)[nH]1)n2CCc1cnc[nH]1 [TCMDC-139691] | -6.07 |
| COc1cc2c(cc1C(F)(F)F)N(C(=O)Nc1cc(F)cc(-c3cncnc3)c1)CC2 [TCMDC-139039] | -11.26 |
| COC(=O)c1cccc(CNCc2cccc(-c3ccc(-c4nc5cccc(C)c5[nH]4)s3)c2)c1.O=C(O)C(F)(F)F [TCMDC-132956] | -38.48 |
| CC(C)(C)c1ccc2oc(=O)n(C3CCN(C(=O)c4ccc([N+](=O)[O-])o4)CC3)c2c1 [TCMDC-124798] | 106.6 |
| Cn1cncc1C(=O)Nc1cccc(-c2cccc(-c3nc4ccc(F)cc4[nH]3)c2)c1 [TCMDC-137058] | 82.61 |
| CCc1c[nH]c2c(N3CCCS3(=O)=O)cc(C(=O)N[C@@H](Cc3ccccc3)[C@H](O)CNC(C)(C)CCCC(C)C)cc12 [TCMDC-135168] | 100.1 |
| Cc1ccc2nc(C)cc(NN=Cc3ccccc3F)c2c1 [TCMDC-142065] | 60.82 |
